Experimental data taken from article PMC11995724, “Antibiotic target discovery by integrated phenotypic and activity-based profiling of electrophilic fragments” (Cell chemical biology, 2025).
Hit rate of the full screen: of about 3,200 compounds, about 110 (3.4%) showed an effect of 50% or more. Shown is part of a subset that was picked to be rich in strong results.

These compounds were tested on T1, V. cholerae SAD30. Settings: relative growth, OD600, LB; 25 µM; inhibitor.
T1 construct: SAD30
Set-up: species or system S. aureus MSSA476 (TSB) or V. cholerae SAD30 (LB); 384-well bacterial growth screen at 25 uM, OD600 relative to DMSO control
In the case of `C=CC(=O)N1CCCC(c2nn(C)cc2C(N)=O)C1` (stereo not drawn) [1-D07, 1-methyl-3-[1-(prop-2-enoyl)piperidin-3-yl]-1H-pyrazole-4-carboxamide], the “% of control remaining” value is reported as 92.9746%. For `Cc1ccc2sc(N(Cc3ccccc3)C(=O)CCl)nc2c1C` [4-K06, N-benzyl-2-chloro-N-(4,5-dimethyl-1,3-benzothiazol-2-yl)acetamide], the “% of control remaining” value was 100.927%. For `Cc1cccc(-n2c(C)cc(C(=O)CCl)c2C)c1` [10-A22, 2-chloro-1-[2,5-dimethyl-1-(3-methylphenyl)-1H-pyrrol-3-yl]ethan-1-one], the “% of control remaining” value was 108.163%. With `COc1cc([N+](=O)[O-])ccc1NC(=O)CCl` [4-O07, 2-chloro-N-(2-methoxy-4-nitrophenyl)acetamide] the “% of control remaining” value was 100.582%. With `CN(C)CCN1C(=O)C=CC1=O` [10-G11, 1-[2-(dimethylamino)ethyl]-2,5-dihydro-1H-pyrrole-2,5-dione] the “% of control remaining” value was 99.9026%. For `N#CC(=Cc1c(F)cccc1F)C(=O)Nc1ccccc1F` [9-J12, 2-cyano-3-(2,6-difluorophenyl)-N-(2-fluorophenyl)prop-2-enamide], the “% of control remaining” value was 94.2896%. With `CC(Cl)C(=O)Nc1ccc(S(=O)(=O)N2CCCCC2)cc1` (stereo not drawn) [4-A12, 2-chloro-N-[4-(piperidine-1-sulfonyl)phenyl]propanamide] the “% of control remaining” value was 95.234%. With `O=C(CCl)NCCC1=CCCCC1` [4-H05, 2-chloro-N-[2-(cyclohex-1-en-1-yl)ethyl]acetamide] the “% of control remaining” value was 111.451%. In the case of `Cc1nc(C)c(C(=O)CCl)o1` [10-N08, 2-chloro-1-(2,4-dimethyl-1,3-oxazol-5-yl)ethan-1-one], the “% of control remaining” value is reported as 41.4572%. In the case of `COc1ccc(C2CCCN2C(=O)CCl)c(OC)c1` (stereo not drawn) [4-P22, 2-chloro-1-[2-(2,4-dimethoxyphenyl)pyrrolidin-1-yl]ethan-1-one], the “% of control remaining” value is reported as 115.247%. For `CN1c2ccccc2C(NC(=O)CCl)CS1(=O)=O` (stereo not drawn) [7-L04, 2-chloro-N-(1-methyl-2,2-dioxo-3,4-dihydro-1H-2lambda6,1-benzothiazin-4-yl)acetamide], the “% of control remaining” value was 88.9476%. In the case of `O=C(CCl)N1C[C@@H]2C[C@H]1CN2c1ccccc1` [5-E22, 2-chloro-1-[(1S,4S)-5-phenyl-2,5-diazabicyclo[2.2.1]heptan-2-yl]ethan-1-one], the “% of control remaining” value is reported as 106.756%. With `Cc1ccc(N2C(=O)C=CC2=O)c([N+](=O)[O-])c1` [10-N13, 1-(4-methyl-2-nitrophenyl)-2,5-dihydro-1H-pyrrole-2,5-dione] the “% of control remaining” value was 27.1186%. With `C=CC(=O)N(Cc1c(F)cc(C)cc1Cl)C1CCCOCC1` (stereo not drawn) [2-A13, N-[(2-chloro-6-fluoro-4-methylphenyl)methyl]-N-(oxepan-4-yl)prop-2-enamide] the “% of control remaining” value was 81.8585%. For `C=CC(=O)Nc1ccc(Cl)cc1F` [1-I10, N-(4-chloro-2-fluorophenyl)prop-2-enamide], the “% of control remaining” value was 88.0419%. `COc1ccc(CCNC(=O)CCl)cc1` [5-H12, 2-chloro-N-[2-(4-methoxyphenyl)ethyl]acetamide] was tested, and the “% of control remaining” value was 68.593%. `Cc1ccc(NC(=O)CCl)cc1[N+](=O)[O-]` [4-M13, 2-chloro-N-(4-methyl-3-nitrophenyl)acetamide] was tested, and the “% of control remaining” value was 93.6813%. `COc1ccc(NC(=O)C(C)Cl)c([N+](=O)[O-])c1` (stereo not drawn) [6-B08, 2-chloro-N-(4-methoxy-2-nitrophenyl)propanamide] was tested, and the “% of control remaining” value was 90.3972%. With `CC(C)C(=O)Nc1ccc(C(=O)CCl)cc1` [10-D04, N-[4-(2-chloroacetyl)phenyl]-2-methylpropanamide] the “% of control remaining” value was 37.405%. For `N#CC(=Cc1ccc(-c2ccccc2Cl)o1)C(=O)N1CCCCC1` [8-F20, 3-[5-(2-chlorophenyl)furan-2-yl]-2-(piperidine-1-carbonyl)prop-2-enenitrile], the “% of control remaining” value was 64.378%. `C=CC(=O)NCc1csc(C(C)(C)C)n1` [2-C09, N-[(2-tert-butyl-1,3-thiazol-4-yl)methyl]prop-2-enamide] was tested, and the “% of control remaining” value was 91.5854%. For `Cc1ccc(C(=O)C(C)Cl)cc1C` (stereo not drawn) [10-B20, 2-chloro-1-(3,4-dimethylphenyl)propan-1-one], the “% of control remaining” value was 99.2792%. In the case of `C=CC(=O)N(C)CC(=O)NCc1c(O)nnc(C)c1C` [2-I20, N-({[(3-hydroxy-5,6-dimethylpyridazin-4-yl)methyl]carbamoyl}methyl)-N-methylprop-2-enamide], the “% of control remaining” value is reported as 95.9085%. For `O=C1C=CC(=O)N1c1cc(C(F)(F)F)ccc1Cl` [10-G09, 1-[2-chloro-5-(trifluoromethyl)phenyl]-2,5-dihydro-1H-pyrrole-2,5-dione], the “% of control remaining” value was 26.3394%. With `O=C(CCl)c1c[nH]c2ccccc12` [10-B05, 2-chloro-1-(1H-indol-3-yl)ethan-1-one] the “% of control remaining” value was 108.475%. With `CCOC(=O)c1c(NC(=O)CCl)sc(C)c1C` [4-O15, ethyl 2-(2-chloroacetamido)-4,5-dimethylthiophene-3-carboxylate] the “% of control remaining” value was 102.998%. In the case of `CN(C)S(=O)(=O)c1cccc(NC(=O)CCl)c1` [4-J08, 2-chloro-N-[3-(dimethylsulfamoyl)phenyl]acetamide], the “% of control remaining” value is reported as 94.3714%. `COc1ccccc1N1C(=O)C=CC1=O` [10-O10, 1-(2-methoxyphenyl)-2,5-dihydro-1H-pyrrole-2,5-dione] was tested, and the “% of control remaining” value was 26.0277%. For `NS(=O)(=O)c1cccc2cc(NC(=O)CCl)ccc12` [5-K16, 2-chloro-N-(5-sulfamoylnaphthalen-2-yl)acetamide], the “% of control remaining” value was 109.11%. `Cc1ccccc1N1C(=O)C=CC1=O` [10-J13, 1-(2-methylphenyl)-2,5-dihydro-1H-pyrrole-2,5-dione] was tested, and the “% of control remaining” value was 23.0664%. With `C=CCNC(=O)C(C#N)=Cc1ccc(C)s1` [9-F05, 2-cyano-3-(5-methylthiophen-2-yl)-N-(prop-2-en-1-yl)prop-2-enamide] the “% of control remaining” value was 77.8382%. In the case of `CC(=O)Nc1cccc(N2C(=O)C=CC2=O)c1` [10-D09, N-[3-(2,5-dioxo-2,5-dihydro-1H-pyrrol-1-yl)phenyl]acetamide], the “% of control remaining” value is reported as 85.564%. `CC(C)NC(=O)C(C#N)=Cc1ccccc1` [8-L05, 2-cyano-3-phenyl-N-(propan-2-yl)prop-2-enamide] was tested, and the “% of control remaining” value was 76.8865%. In the case of `C=CC(=O)NC1CS(=O)(=O)C1` [3-P18, N-(1,1-dioxo-1lambda6-thietan-3-yl)prop-2-enamide], the “% of control remaining” value is reported as 112.909%. `O=C1C=CC(=O)N1c1ccc2ccccc2c1` [10-D07, 1-(naphthalen-2-yl)-2,5-dihydro-1H-pyrrole-2,5-dione] was tested, and the “% of control remaining” value was 22.2872%. For `C[C@@H](NC(=O)CCl)c1ccccc1` [6-O20, 2-chloro-N-[(1R)-1-phenylethyl]acetamide], the “% of control remaining” value was 94.0373%. In the case of `C=CC(=O)N1CCCn2cccc2C12CCOCC2` [1-A22, 1-{2',3',4',5'-tetrahydrospiro[oxane-4,1'-pyrrolo[1,2-a][1,4]diazepin]-2'-yl}prop-2-en-1-one], the “% of control remaining” value is reported as 107.922%. With `CC(Cl)C(=O)N1CCN(CCOc2ccc3c(c2)CCC3)CC1` (stereo not drawn) [6-H17, 2-chloro-1-{4-[2-(2,3-dihydro-1H-inden-5-yloxy)ethyl]piperazin-1-yl}propan-1-one] the “% of control remaining” value was 64.6128%. `CS(=O)(=O)NCCc1ccc(C(=O)CCl)cc1` [10-D06, N-{2-[4-(2-chloroacetyl)phenyl]ethyl}methanesulfonamide] was tested, and the “% of control remaining” value was 99.5909%. In the case of `CC(Cl)C(=O)Nc1c(C(C)C)cccc1C(C)C` (stereo not drawn) [4-B15, N-[2,6-bis(propan-2-yl)phenyl]-2-chloropropanamide], the “% of control remaining” value is reported as 91.4384%. `O=C(CCl)Nc1cccc(S(=O)(=O)N2CCOCC2)c1` [4-P08, 2-chloro-N-[3-(morpholine-4-sulfonyl)phenyl]acetamide] was tested, and the “% of control remaining” value was 121.458%. In the case of `COc1cc(Cl)c(C)cc1N1C(=O)C=CC1=O` [10-B15, 1-(4-chloro-2-methoxy-5-methylphenyl)-2,5-dihydro-1H-pyrrole-2,5-dione], the “% of control remaining” value is reported as 23.534%. For `CSc1ccccc1NC(=O)C(C)Cl` (stereo not drawn) [4-M12, 2-chloro-N-[2-(methylsulfanyl)phenyl]propanamide], the “% of control remaining” value was 94.8889%. `COc1ccc(CCN2C(=O)C=CC2=O)cc1` [10-A05, 1-[2-(4-methoxyphenyl)ethyl]-2,5-dihydro-1H-pyrrole-2,5-dione] was tested, and the “% of control remaining” value was 35.8465%. In the case of `Cc1cccc(Cl)c1CCCNC(=O)CCl` [7-F04, 2-chloro-N-[3-(2-chloro-6-methylphenyl)propyl]acetamide], the “% of control remaining” value is reported as 91.9874%. `Cc1cc(C(=O)CCl)c(C)n1C(C)c1ccccc1` (stereo not drawn) [10-P17, 2-chloro-1-[2,5-dimethyl-1-(1-phenylethyl)-1H-pyrrol-3-yl]ethan-1-one] was tested, and the “% of control remaining” value was 96.4738%. For `O=C1C=CC(=O)N1CCCCO` [10-K07, 1-(4-hydroxybutyl)-2,5-dihydro-1H-pyrrole-2,5-dione], the “% of control remaining” value was 17.4557%. In the case of `O=C(CCl)Cc1ccc(F)c(F)c1` [10-O17, 1-chloro-3-(3,4-difluorophenyl)propan-2-one], the “% of control remaining” value is reported as 19.3259%. `C=CC(=O)NCc1ccc2oc(=O)n(C)c2c1` [2-L15, N-[(3-methyl-2-oxo-2,3-dihydro-1,3-benzoxazol-5-yl)methyl]prop-2-enamide] was tested, and the “% of control remaining” value was 88.6519%. In the case of `Cc1cc(C(=O)CCl)c(C)n1-c1ccc(OC(F)(F)F)cc1` [10-G04, 2-chloro-1-{2,5-dimethyl-1-[4-(trifluoromethoxy)phenyl]-1H-pyrrol-3-yl}ethan-1-one], the “% of control remaining” value is reported as 98.344%. With `O=C(CCl)N1CC(S(=O)(=O)Nc2ccccc2)C1` [5-G10, 1-(2-chloroacetyl)-N-phenylazetidine-3-sulfonamide] the “% of control remaining” value was 71.283%.
